# Reference: PubChem BioAssay
# Several values for one entry are separate records, joined by “and”; a condition that tells them apart may be missing. Equal values may be shown once. Activity calls are given as the source filed them.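 How the source made its calls, unless noted: active means mean z-score across replicates of 1.96 or higher in either the MELAS or the Rieske mutant cell line; inactive means the rest.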
# Key:
# [1] = liver-stage malaria parasite growth inhibition, primary screen, cell-based, HepG2, luciferase luminescence, HepG2 viability (AID 624349; in the data active means parasite load remaining mostly below about 12%, no sharp cut-off; inactive means mostly above about 10%;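 further: 100% = mean of DMSO negative control wells on the same plate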); conditions: P. berghei liver stage in HepG2, luciferase luminescence, concentration not given here; parasite load remaining: stronger effect = lower value; viability: measured here: HepG2 viability without parasites
# [2] = sensitizers of A549 cells to miR-34 induction, primary screen, imaging, A549 dox-inducible miR-34, nuclei and caspase counts (AID 1347080;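 active means compounds whose cell count with miR-34 switched on is under 0.7 times the count with it off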); conditions: A549 miR-34 inducible, Hoechst nuclei count, 48 h
# [3] = survival rescue of mitochondrial mutant cells in low glucose, primary screen, MELAS cybrids, Rieske KO mouse fibroblasts, CellTiter-Glo (AID 1508586);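 further: z relative to plate mean and SD of compound and empty wells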
# [4] = viability rescue of complex I mutant cybrids, primary screen, cell-based, galactose medium, ATP luminescence (AID 1645843;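 active means z-score of at least 1.8 in each of two replicates, scored against plate mean and spread of sample wells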;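 further: positive z means more ATP and so rescue of galactose-driven cybrid death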); conditions: complex I mutant cybrid cells, 72 h, stronger effect = higher value
# [5] = stronger effect = lower value, cell number ratio, induced over uninduced
# [6] = measured here: relative caspase fold change +Dox/-Dox
# [7] = measured here: total cells with miR-34 induction, stronger effect = lower value
# [8] = measured here: total cells without miR-34 induction
# [9] = MELAS cybrid survival, CellTiter-Glo 48 h, stronger effect = higher value
# [10] = Rieske KO mouse fibroblast survival, CellTiter-Glo 72 h
Structure (SMILES),parasite load remaining [1],viability [1] [%],"fold change [2, 5]","fold change [2, 6]","cell count [2, 7]","cell count [2, 8]","z-score [3, 9]","z-score [3, 10]",z-score [4]
CCCCCCCCCCCCCCCC(=O)O[C@@H]1[C@@H](O)[C@@H](O)[C@@H](C(NC(=O)[C@@H]2C[C@@H](CCC)CN2C)C(C)Cl)O[C@@H]1SC (stereo partly specified),67.8% (inactive),204,0.867 (inactive),1.18,9340,10800,0.27 (inactive),-0.444,0.11 (inactive)
CO[C@H]1[C@@H]([C@@]2(C)O[C@@H]2CC=C(C)C)[C@]2(CC[C@H]1OC(=O)/C=C/C=C/C=C/C=C/C(=O)O)CO2,21% (inactive),104,0.953 (inactive),1.44,6670,7000,0.116 (inactive),-0.135,-0.585 (inactive)
CC#CCC(C)[C@H](O)/C=C/[C@@H]1[C@H]2C/C(=C/CCCC(=O)O)C[C@H]2C[C@H]1O (stereo partly specified),12.8% (inactive),77.5,0.876 (inactive),1.59,8850,10100,-0.239 (inactive),-0.923,0.275 (inactive)
CC(C)NC[C@@H](O)c1ccc(O)c(O)c1,67.9% (inactive),93.2,1.04 (inactive) and 0.887 (inactive),1.51 and 1.13,10500 and 9200,10100 and 10400,0.464 (inactive),-0.759,-1.29 (inactive)
O[C@H]1[C@H](O)[C@@H](O)[C@@H]2O[C@@H]2[C@@H]1O,29.7% (inactive),72,0.828 (inactive),1.47,9740,11800,0.534 (inactive),0.1,0.2 (inactive)
CC[C@H]1OC(=O)[C@H](C)[C@@H](O[C@H]2C[C@@](C)(OC)[C@@H](O)[C@H](C)O2)[C@H](C)[C@@H](O[C@@H]2O[C@H](C)C[C@H](N(C)C)[C@H]2O)C(C)(O)C[C@@H](C)CN(C)[C@H](C)[C@@H](O)[C@]1(C)O (stereo partly specified),18.4% (inactive),65.5,0.876 (inactive),1.13,9530,10900,-0.337 (inactive) and 0.0634 (inactive),-0.912 and -0.719,0.015 (inactive)
COc1ccc(C(=O)/C(Br)=C\C(=O)O)cc1,25.4% (inactive),107,0.888 (inactive),1.39,9940,11200,-0.188 (inactive),-0.289,-0.925 (inactive)
CC[C@]1(O)C[C@H]2CN(CCc3c([nH]c4ccccc34)[C@@](C(=O)OC)(c3cc4c(cc3OC)N(C)[C@H]3[C@@](O)(C(N)=O)[C@H](O)[C@]5(CC)C=CCN6CC[C@]43[C@@H]65)C2)C1,29.7% (inactive),79.5,1.02 (inactive),1.58,1810,1780,-2.11,2.09,-1.99 (inactive)
CCCCn1c(=O)c2c(ncn2CC(C)=O)n(CCCC)c1=O,49% (inactive),100,0.978 (inactive),1.23,10200,10400,0.541 (inactive),0.0406,0.875 (inactive)
CS(=O)(=O)c1ccc([C@@H](O)[C@@H](COC(=O)CN)NC(=O)C(Cl)Cl)cc1,19.3% (inactive),69.5,0.967 (inactive),1.61,9390,9720,-0.278 (inactive),1.38,-1.12 (inactive)
CCC(=O)OC(OP(=O)(CCCCc1ccccc1)CC(=O)N1C[C@H](C2CCCCC2)C[C@H]1C(=O)O)C(C)C (stereo partly specified),49.8% (inactive),108,0.948 (inactive),2.49,10100,10700,0.354 (inactive) and -0.69 (inactive),-0.176 and -1.17,0.59 (inactive)
CC1(C)C[C@H]1C(=O)N/C(=C\CCCCSC[C@@H](N)C(=O)O)C(=O)O,23.2% (inactive),65,0.879 (inactive),0.978,9660,11000,0.461 (inactive),1.05,0.565 (inactive)
CC(=O)OC1C=C2C(Cl)=C[C@@H]3[C@H](CC[C@@]4(C)[C@H]3CC[C@]4(OC(C)=O)C(C)=O)[C@@]2(C)CC1 (stereo partly specified),9.03% (inactive),64,0.729 (inactive),1.61,7220,9910,0.137 (inactive),1.01,0.185 (inactive)
CC[C@H]1OC(=O)[C@H](C)[C@@H](O[C@H]2C[C@@](C)(OC)[C@@H](O)[C@H](C)O2)[C@H](C)[C@@H](O[C@@H]2O[C@H](C)C[C@H](N(C)C)[C@H]2O)[C@](C)(O)C[C@@H](C)/C(=N/OCOCCOC)[C@H](C)[C@@H](O)[C@]1(C)O,72.6% (inactive),69.5,0.917 (inactive),1.04,9160,9990,-0.295 (inactive),-0.333,0.145 (inactive)
